# High-throughput results as filed in PubChem BioAssay.
# Most compounds without a hit are left out; they make up all but 4.6% or so of the library.
# D1 PAM: Potentiators of Human D1 Dopamine Receptor: qHTS. potentiation, % at 10 µM. HEK293 TREx D1 cells, calcium flux, dopamine EC20 potentiation. AID 504651, 2011. actives 0.036% (n = 360,000); in the data active = potentiation above about 30%; note: 0% is about no effect
# Target sequence (P21728 whole entry, looked up): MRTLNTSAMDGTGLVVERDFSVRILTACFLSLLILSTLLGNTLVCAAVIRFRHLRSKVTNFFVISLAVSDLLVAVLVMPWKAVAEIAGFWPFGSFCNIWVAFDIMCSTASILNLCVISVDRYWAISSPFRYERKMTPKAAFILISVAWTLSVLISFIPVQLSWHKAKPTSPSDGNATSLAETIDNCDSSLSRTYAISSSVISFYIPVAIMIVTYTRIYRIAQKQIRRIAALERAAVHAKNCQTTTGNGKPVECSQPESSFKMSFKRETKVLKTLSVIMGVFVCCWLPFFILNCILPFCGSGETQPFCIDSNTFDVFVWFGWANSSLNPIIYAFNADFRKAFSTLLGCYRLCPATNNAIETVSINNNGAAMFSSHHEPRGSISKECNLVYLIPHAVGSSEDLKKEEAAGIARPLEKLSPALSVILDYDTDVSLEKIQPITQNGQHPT
# D1 antagonist: Antagonist of Human D 1 Dopamine Receptor: qHTS; HEK293 TREx D1 cells, calcium flux, dopamine EC80; active compounds read low; activity change, negative = inhibition, % at 10 µM; actives 3.2% (n = 360,000); AID 504652, 2011; in the data active = activity change below about -30%; note: % is set by controls: 0 for no effect and ±100 for the full control effect
#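 Calcium flux readout: force-coupled, inducible Hek293 Trex D1 line, cells induced overnight at 30 C with tetracycline, dye-loaded 30–90 min at RT. Antagonism scored against EC80 dopamine challenge given 180 s after compound.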
# D1 ag: Allosteric Agonists of the Human D1 Dopamine Receptor: qHTS; HEK293 T-REx D1 cells, calcium flux, agonist mode; activation, % at 2 µM; actives 1% (n = 360,000); note: 0% is about no effect
#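 Agonism was scored from calcium flux recorded over 180 s (1 read/s) after pintool compound addition, following a 10-cycle baseline. Cells were inducible force-coupled HEK293 TREx D1, plated overnight at 30 C and loaded with no-wash calcium dye.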
# TRHR agonist-1: qHTS for Small Molecule Agonists and Allosteric Enhancers of Human TRH Receptor: Primary Screen for Agonists. Thyrotropin-releasing hormone receptor (Homo sapiens), P34981. TRHR cells, calcium flux fluo-8, FDSS agonist mode. activation, % at 2 µM. actives 0.18% (n = 360,000); note: 0% is about no effect
#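 Read-out: compound-evoked intracellular calcium rise in TRHR cells, fluo-8 dye, kinetic FDSS fluorescence at 1 s/cycle following a 10-cycle baseline. Cells cultured overnight before dye loading (30 min–1.5 h, RT).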
# TRHR enhancer-1: qHTS for Small Molecule Agonists and Allosteric Enhancers of Human TRH Receptor: Primary Screen for Enhancers | TRHR cells, fluo-8 calcium fluorescence, EC20 TRH enhancement | AID 493056, 2011 | actives 0.66% (n = 360,000) | Thyrotropin-releasing hormone receptor (Homo sapiens), P34981 | enhancement, % at 2 µM; in the data active = enhancement above about 30%; note: 0% is about no effect
#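 Enhancer read-out: after compound pinning and an initial kinetic agonist-mode read, an EC20 of TRH (10 nM final) was injected and fluo-8 calcium signal (Ex 480/Em 530) followed at 1 s/cycle for 100 cycles in TRHR-expressing cells.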
# TRHR enhancer-2: qHTS for Small Molecule Agonists and Allosteric Enhancers of Human TRH Receptor: Confirmation Screen for Enhancers; shares compounds with TRHR enhancer-1; 970 tested, under 10 active; TRH receptor cell assay, enhancer confirmation qHTS; activity change, negative = inhibition, % at 46.1 µM; active = well fitted curve in the direction sought with a large enough effect; inconclusive = small, poorly fitted or top-dose-only effect, or another doubt; inactive = no such curve, though single readings can be large; an effect the other way counts as inactive or inconclusive;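 note: compound effect scored on response to added TRH at EC20 of 10 nM; 0% is about no effect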
# TRHR agonist-2: qHTS for Small Molecule Agonists and Allosteric Enhancers of Human TRH Receptor: Confirmation Screen for Agonists | shares compounds with TRHR enhancer-1 | actives 8% (n = 970) | Potency, µM (highest dose often 46.1 µM), for the others: top-dose activation, most hits filed as activators | TRHR-expressing cells, agonist activation read-out; active = well fitted curve in the direction sought with a large enough effect; inconclusive = small, poorly fitted or top-dose-only effect, or another doubt; inactive = no such curve, though single readings can be large; an effect the other way counts as inactive or inconclusive; note: potency is the fitted concentration of half-maximal effect; 0% is about no effect; nearly all actives have a fitted effect of over 75% in size
# An asterisk follows results filed as active; ? = inconclusive; . = no result shown. Cut-off read from the data, not from the text of the source, unless noted: active = activation above about 30%; inactive = the rest.
SMILES,D1 PAM,D1 antagonist,D1 ag,TRHR agonist-1,TRHR enhancer-1,TRHR enhancer-2,TRHR agonist-2
O=C(CNC(=O)c1ccccc1)N/N=C/c1cccs1,2,9,0,0,0,.,.
Cc1ccccc1NC(=O)CSc1nnc(COc2ccc(Cl)cc2)o1,-2,1,1,0,-6,.,.
Cc1ccc(Cl)cc1-n1ncc2c(Nc3ccc4c(c3)OCCO4)ncnc21,-4,-9,0,0,2,.,.
O=C1CC(Nc2ccc(N3CCOCC3)cc2)C(=O)N1c1cccc(C(F)(F)F)c1 (configuration not stated),-8,-9,10,-1,46*,0,-1%
CCc1ccccc1NC(=O)CN(C)C(=O)Cn1ncc(Cl)c(Cl)c1=O,-5,-1,2,0,49*,-2,1%
CCOC(=O)CSc1ccc2nnc(-c3ccncc3)n2n1,-5,-16,0,-1,52*,4,3%
Cc1ccc2c(NC(=O)c3ccco3)cccc2n1,6,-4,1,0,42*,-1,0%
COc1ccccc1N1CCN(Cc2nc3ccccc3[nH]2)CC1,7,-10,1,0,50*,5,-1%
COc1ccccc1OCC(=O)OCC(=O)Nc1sccc1C(N)=O,-4,-23,7,34*,-2,-1,?
CCOc1ccc(S(=O)(=O)N2CCN(c3ccc(OC)cc3)CC2)c2cccnc12,-6,-1,3,-2,44*,0,1%
CCCCn1nnnc1SCC(=O)Nc1ccc(N(C)C)cc1,-4,15,1,0,54*,-2,1%
COc1cccc(C(=O)c2cn(CC(=O)Nc3cccc(C)c3C)c3nc(C)ccc3c2=O)c1,-4,31,3,0,-1,.,.
COc1ccccc1CN(C)C(=O)CN1CCN(S(=O)(=O)c2ccc3c(c2)OCCCO3)CC1,-2,4,0,-1,55*,-6,0%
CNC(=O)CN(C)S(=O)(=O)c1ccc(OC)c(Cl)c1,-2,3,0,0,75*,-4,-1%
COc1ccc(C(=O)CSc2nnc(-c3cc(C)on3)o2)cc1,-1,-11,3,0,-2,.,.
CCOc1ccc(CCNC(=O)c2cn(-c3ccc(OC)cc3)c(=O)c3ccccc23)cc1OCC,-3,2,6,0,-2,.,.
CC(=O)c1ccc(N2CCN(C(=O)c3cccs3)CC2)c(F)c1,-5,19,6,27,-1,-2,-1%
O=C(NCCc1ccc(Cl)cc1)c1cc(=O)[nH]c2ccccc12,-4,2,1,-1,43*,?,2%
CCN(CC)C(=O)C1c2ccccc2Oc2ccccc21,3,-1,32*,3,46*,-8,1%
C=CCn1c(=O)n(C(=O)OCC)c2cc(Br)ccc21,9,-2,0,1,66*,-7,1%
COc1cccc2cc(C(C)=O)c(=O)oc12,-1,-23,1,1,7,.,.
Cc1ccccc1NC(=O)C1CCC(CNS(=O)(=O)c2ccc3c(c2)C(C)(C)C(=O)N3C)CC1 (configuration not stated),-3,1,4,1,-4,.,.
O=C(Nc1cccc(S(=O)(=O)N2CCCC2)c1)c1cccc(S(=O)(=O)N2CCOCC2)c1,-2,-1,1,29,-5,4,2%
N#CNC(=Nc1cccc(C(F)(F)F)c1)SCc1ccc(C(=O)O)cc1,-2,-10,1,1,46*,9,7%
C=CCc1ccc(OCCCNCc2ccccc2)c(OC)c1,-10,-13,6,0,3,.,.
SMILES,D1 PAM,D1 antagonist,D1 ag,TRHR agonist-1,TRHR enhancer-1,TRHR enhancer-2,TRHR agonist-2
Cc1ccc(S(=O)(=O)Nc2ccc3c(c2)n(C)c(=O)n3C)c(C)c1,-6,-12,8,0,2,.,.
Clc1ccc(OCCNCCc2ccccc2)cc1,-10,-18,25,1,43*,9,9%
CC(=O)Oc1ccc(-c2cccc(C(=O)NCCO)c2)cc1,-4,11,1,0,43*,-2,-1%
CCc1cccc(NC(=O)CN(C)S(=O)(=O)c2ccc3c(c2)CCCN3C(C)=O)c1,-3,-16,8,0,1,.,.
O=C(CCCCCn1c(=O)c2sccc2n(CC(=O)Nc2cc(C(F)(F)F)ccc2Cl)c1=O)NCc1ccccc1Cl,1,-3,4,1,0,.,.
O=C(Cc1ccc(-c2ccccc2)cc1)NCCS(=O)(=O)N1CCN(c2ccccc2)CC1,-3,-4,4,1,2,.,.
O=C(Cc1ccccc1)N1CCNCC1,0,-7,6,0,55*,-6,1%
Cc1cc(C)c2c(n1)nn1c(NCCCN(C)C)cc(C)nc21,-4,1,0,0,57*,2,0%
Cc1ccc(NC(=O)CN2C(=O)c3ccccc3Sc3ccc(C(=O)N4CCOCC4)cc32)cc1F,0,2,3,0,-9,.,.
CCCCNC(=O)c1nn(-c2ccc(C)cc2)c(=O)c2c1c1ccccc1n2C,3,-5,1,1,-3,.,.
O=C(Cc1ccccc1)NCC(=O)N1CCCCC1,0,12,3,1,43*,-3,1%
O=C(NNC(=O)c1nn(-c2ccc(F)cc2)ccc1=O)c1ccc(C(F)(F)F)cc1,-2,-1,1,-1,45*,-7,2%
O=C1C2C3C=CC(C3)C2C(=O)N1c1ccc(Cc2ccncc2)cc1 (configuration not stated),-8,-3,23,1,5,.,.
CC1CCN(CCCNC(=O)c2ccc3c(=O)n(Cc4ccc(Cl)cc4)c(=S)[nH]c3c2)CC1,-8,0,12,1,-7,.,.
